The values below come from PubChem BioAssay (NCI).

Compounds without any hit were thinned out: in the full panel of roughly 83,000, 20% have a hit.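 The test compound was applied at a single concentration to cells in 96-well plates for 48 hours, and percent growth was recorded.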 Active and inactive are the calls of the source. How the source made its calls: active means growth percent below 10; inactive means the rest.

The test system of the assay is HL-60(TB) leukemia. Briefly: NCI-60 one-dose screen, 48 h (100 = growth as untreated, 0 = no growth, -100 = all killed). The note with it: 10 µM unless noted.
Turning to `O=C(CSc1nnc(-c2c[nH]c3ccccc23)n1-c1ccccc1)c1ccc(Br)cc1`, the growth was 44.5% (inactive).
Take `N/C(=N\c1nc2ccccc2s1)NC(=O)Nc1ccccc1F`: the growth was -5.29% (active).
In the case of `Cc1nc(Nc2ccccn2)sc1C(=O)CC(SCC(=O)Nc1ccc(Cl)cc1)c1ccccc1F` (stereo not given), the growth was 14% (inactive).
In the case of `Cc1ccc(O)cc1Nc1nc(SCCN2CCOCC2)nc2c1cnn2CC(Cl)c1ccc(Br)cc1` (stereo not given) it was -49.7% (active); in that of `Oc1cncc(-c2ccc3ncnc(N4CCc5cc(F)c(Cl)cc54)c3c2)c1`, 84.7% (inactive); in that of `COc1cc(/C=C/C(=O)c2cnn(-c3cc(=O)[nH]c4ccc(Cl)cc34)c2C)cc(OC)c1OC`, -23.1% (active).
As to `CCOc1ccccc1[C@H]1C(C(=O)c2ccc(Cl)cc2)C2(N[C@@H]1c1ccccc1)C(=O)Nc1ccc(Br)cc12` (stereo not given in full), the growth was -18.4% (active).
Then `CCCn1cc(-c2nc(Nc3ccc(C(=O)NCCCCNc4cccc5c4C(=O)N(C4CCC(=O)NC4=O)C5=O)cc3)nc3[nH]ccc23)cn1` (stereo not given), with -36.9% (active); and `COc1ccc2c(c1)C(Sc1ccc(F)cc1)c1c(nc(N)c(C#N)c1N)O2` (stereo not given), with 84.9% (inactive).
Consider `CC(=O)Nc1ccc(-c2cn(-c3cccc(C(=O)Nc4ccc(Cl)c(C(F)(F)F)c4)c3)nn2)cn1`, for which the growth was 35% (inactive).
For `Cn1cc(-c2cc3nc(-c4cn(C)c5ncccc45)cc(N)n3n2)c2cc(F)ccc21`, the growth is 7.11% (active).
With `COc1ccc(NC(=O)Cn2c(/C=C/c3ccc(N(C)C)cc3)nc3ccccc3c2=O)cc1`, the growth was 82.2% (inactive).
With `O=C(c1ccc(OCCN2CCOCC2)cc1)C1[C@H](c2ccc(Cl)cc2)[C@@H](c2ccccc2)NC12C(=O)Nc1ccc(Br)cc12` (stereo not given in full), the growth was -28.5% (active).
As to `O=C1Nc2cc(Cl)ccc2/C1=C/c1cccc(OCc2ccccc2)c1`, the growth is -25.3% (active).
Take `CC(=O)Oc1ccccc1C(=O)[Se]C(=NC1CCCCC1)NC1CCCCC1`: the growth is -17.5% (active).
In the case of `COc1ccc(NC(=O)c2sc3nc(C(C)C)ccc3c2N)cc1` it was 66.3% (inactive).
As for `C#CCOc1cc(N(CC)CC)ccc1C(C(=O)NC(C)(C)C)N(C(=O)C1CCc2cc(F)ccc2O1)c1ccccc1Br` (stereo not given), the growth was 21.7% (inactive).
In the case of `CCN1CCN(Cc2ccc(C(=O)Nc3cccc(-c4cn(-c5ccc6oc(=O)ccc6c5)nn4)c3)cc2C(F)(F)F)CC1` it was 27.7% (inactive).
In the case of `CCC(C)(C)c1ccc(OCCCCN2CCN(c3ccncc3)CC2)cc1` it was -57.7% (active); in that of `CCN(CC)c1ccc(/C=N/Nc2nc(-c3ccc(C)cc3)cs2)c(O)c1`, 70% (inactive); in that of `C#CCOc1ccc(/C=N/Nc2nc(-c3cc4cc(Br)ccc4oc3=O)cs2)cc1OC`, 71.1% (inactive).
In the case of `COc1ccc2[nH]cc(-c3nnc(N)nc3-c3cn(C)c4ncc(Br)cc34)c2c1`, the growth is 35% (inactive).
Then `O=C(COc1ccc(NC(=O)Nc2ccc(Cl)cc2)cc1)N/N=C/c1ccccc1`, with 45.8% (inactive).
Then `COc1cc2oc(-c3cccc(C(=O)Nc4ccc(Cl)cc4)c3)cc(=O)c2c(OCC(=O)N[C@@H](Cc2ccccc2)C(=O)O)c1OC`, with 115% (inactive); and `COc1ccc(OC)c(/C=N/NC(=O)c2ccc3nc(-c4ccc(Cl)cc4)[nH]c3c2)c1`, with 87.1% (inactive); and `COc1cc(C=O)ccc1OC(=O)c1cc(-c2ccc(C)cc2)n(-c2ccc(S(C)(=O)=O)cc2)n1`, with 83.4% (inactive).
For the molecule `COc1cc(CNC(=O)C[C@H](C)CCC=C(C)C)ccc1OCc1cn(-c2ccc(Cl)cc2Cl)nn1`, the growth was 95.5% (inactive).
As to `O=C(N/N=C/c1ccc(B(O)O)s1)c1[nH]c2ccc(Br)cc2c1-c1ccccc1`, the growth was -18.2% (active).
Consider `O=C(CSc1nc2ccccc2c(=O)[nH]1)NNC(=O)c1ccccc1Cl`, for which the growth is 105% (inactive).
With `Cn1cc(-c2nnc(N)nc2-c2c[nH]c3ccc(F)cc23)c2cccnc21`, the growth is 10.2% (inactive).
For the molecule `O=C(NNC(=O)c1ccc(OCc2nc3ccc(Cl)cc3[nH]2)cc1)Nc1ccc(Cl)c(Cl)c1`, the growth is 103% (inactive).
Then `Cc1ccc2c(c1)C(=O)/C(=C/c1ccc([N+](=O)[O-])cc1)S2`, with 107% (inactive).
In the case of `O=C(CN1CCN(c2ncnc3c2cnn3-c2ccccc2)CC1)Nc1ccc(Br)cc1` it was 64.3% (inactive); in that of `Clc1ccc(CNc2nc(SCCN3CCOCC3)nc3c2cnn3CC(Cl)c2ccc(Br)cc2)cc1` (stereo not given), -9.78% (active); in that of `Cc1cc(C(F)(F)F)ccc1C(=O)Nc1sc2c(c1C#N)CCC(=O)C2`, -14.5% (active).
In the case of `N/C(=N\c1nc2ccccc2s1)NC(=O)Nc1c(Cl)cccc1Cl` it was 17.9% (inactive); in that of `CC[C@]12C=CCN3CC[C@@]4(c5ccc(OC)cc5N(C)[C@H]4[C@@](O)(C(=O)OC)[C@@H]1OC(=O)CCCC[P+](c1ccc(F)cc1)(c1ccc(F)cc1)c1ccc(F)cc1)[C@@H]32`, -32.2% (active).
As to `Clc1ccc2c(N/N=C/c3c[nH]c4ccc(Br)cc34)ccnc2c1`, the growth is -74.7% (active).
With `CC12CC[C@@H]3[C@]4(C)COC(c5cn[nH]c5-c5ccc(Cl)cc5)O[C@@H]4CC[C@@]3(C)[C@@H]1CC(C1=CCOC1=O)O2` (stereo not given in full), the growth is 3.37% (active).
In the case of `CCOC(=O)/C=C/c1cccc2c1C(=O)NC(C)(c1cc3cc(Cl)ccc3oc1=O)N2` (stereo not given) it was 2.37% (active).
